# Source: PubChem BioAssay (National Center for Advancing Translational Sciences (NCATS))
# Sampled rows, rich in hits. Any-hit rate of the full collection: about 2.6%.
# Nrf2 ARE act = qHTS of Nrf2 Activators; AREc32 ARE-luciferase reporter (MCF7-derived line), luminescence, 24 h; Potency, µM (titrated, usually from 46.1 µM), without a hit: at the highest dose activation, usual class: activators; 410,000 compounds, 0.31% hits; AID 624171, 2012; further: potency means the concentration at half of the fitted maximal effect; % of control where 0% means no effect; nearly all actives have a fitted effect of over 65% in size
#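 Luminescent ARE reporter assay in AREc32_Fluc cells: overnight plating at 37 deg C, 24 hr compound incubation, Steady-Glo added, 30 min RT before reading.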
# A-T KAP1 phos = qHTS Assay for Identifying a Potential Treatment of Ataxia-Telangiectasia | F2112 A-T fibroblasts, KAP-1 phosphorylation AlphaLISA; neocarzinostatin DNA damage 30 min before lysis | 320,000 compounds, 0.19% hits | Potency, µM (highest dose often 57.5 µM), inactives show at the top dose activation, actives largely listed as activators; further: potency means the concentration at half of the fitted maximal effect; % of control where 0% means no effect; nearly all actives have a fitted effect of over 45% in size
#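 ATM-like activity read as KAP-1 phosphorylation via AlphaLISA donor/acceptor antibody pairs after lysis and 6 hr at 25C. Cells were ATM-null patient fibroblasts (F2112, hTERT), dosed 60 min, then exposed to the DSB inducer NCS for 30 min.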
# CCT modulator = High-Throughput Screening for Modulators of Cytosolic Chaperonin Activity. AID 651819, 2012. purified chaperonin ATPase assay, HTRF ADP detection, 30 min. activity change, % (concentration not given with the values), hits read low. 360,000 compounds, 0.3% hits; in the data active means activity change below about -30%; further: on the % scale 0 is the no-effect control and ±100 the full control effect
#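 TRiC at 40 or 20 nM final (batch-dependent) in 30 mM Tris pH 7.4, 100 mM KCl, 5 mM MgCl2, 1 mM DTT, with compound at single 76 uM and 10 uM ATP, 30 min at 37 deg C. ADP detected by HTRF Transcreener, 665/615 ratio.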
# A549 viability = Nrf2 qHTS screen for inhibitors: counterscreen for cytotoxicity; A549 ARE-Fluc cells, CellTiter-Fluor viability, 18-24 h; Potency, µM (titrated, usually from 46 µM), inactives show at the top dose activity change, negative = cytotoxicity, usual class: inhibitors; 390,000 compounds, 0.16% hits; further: potency means the concentration at half of the fitted maximal effect; on the % scale 0 is the no-effect control and ±100 the full control effect
#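 Cytotoxicity counterscreen: CellTiter-Fluor fluorescence was measured in A549 ARE_Fluc cells after 18-24 h of compound exposure in a concentration series. The subsequent BugLite luminescent read reports ARE-luciferase activity.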
# Nrf2 inh = Nrf2 qHTS screen for inhibitors | 360,000 compounds, 2.1% hits | Potency, µM (series often up to 46 µM), for inactives: top-dose activity change, negative = inhibition, hits mostly inhibitors | A549 ARE-Fluc reporter, luciferase luminescence, 18-24 h; further: potency means the concentration at half of the fitted maximal effect; on the % scale 0 is the no-effect control and ±100 the full control effect; nearly all actives have a fitted effect of over 60% in size
#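 Concentration-response testing used A549 ARE_Fluc cells at 5000 cells/well. Following an 18-24 h compound incubation, viability was read by fluorescence (Ex 405/Em 525) and luciferase output by luminescence.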
# TCR act = Activators of T cell receptors: qHTS campaign | primary human leukocytes, anti-CD3, IL-2 HTRF, 48 h | Potency, µM (top dose mostly 9.22 µM), inactives show top-dose activation of IL-2 secretion, usual class: activators | 330,000 tested, under 10 active | AID 504894, 2011; further: % of control where 0% means no effect
#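 Using a-CD3 beads without co-stimulation, primary human leukocytes were exposed to compounds for 48 hr. An HTRF IL-2 kit measured the cytokine, with europium-to-d2 energy transfer producing emission at 665nm upon 320nm excitation.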
# Starred values were filed as active, the others as inactive; ? = inconclusive; nt = no result given; [ ] = another dose, or the depositor's remark. Unless noted, the call rests on the fitted dose curve; in most records, active means well fitted curve in the direction sought with a large enough effect; inconclusive means small, poorly fitted or top-dose-only effect, or another doubt; inactive means no such curve, though single readings can be large; an effect the other way counts as inactive or inconclusive.
SMILES,Nrf2 ARE act,A-T KAP1 phos,CCT modulator,A549 viability,Nrf2 inh,TCR act
O=C(CSC1=Nc2ccccc2C2CC=NN12)NCc1ccco1 (stereo not given),0.63µM*,-4%,-1,-20%,?,3%[46.1 µM]
O=C1c2ccccc2C(=O)c2c1cccc2N1CCCC1,8%,-14%,0,?,7%,-15%[46.1 µM]
COc1ccc(NC(=O)CSc2ncccc2C(=O)OC(C)C)cc1OC,2%,nt,-2,1%,9.2µM*,-5%
O=C(Cc1c(Cl)cccc1Cl)Nc1ccncc1,0%,6%,-1,10%,-11%,-12%
COc1cc(CCC(=O)Nc2ccc(C)c(S(=O)(=O)N(C)C)c2)cc(OC)c1OC,2%,2%,-4,-14%,23µM*,-5%
CCOC(=O)c1ccc(NC(=O)CSc2nc(=O)n(CCN3CCOCC3)c3c2CCC3)cc1,4%,3%,-1,0%,18µM*,8%
CC(C)c1ccc(NC(=O)c2cnc3sc(N4CCCC4)nn3c2=O)cc1,0%,nt,nt,-8%,2.3µM*,nt
COc1ccccc1C(=O)Nc1ccncc1,-2%[9.22 µM],7%,2,-1%,-19%,-5%
COc1ccc(Cc2nnc(NC(=O)CSc3ccc(C)cc3)s2)cc1,-1%,2%,-41*,-1%,0%,2%[46.1 µM]
CCOC(=O)C1CCN(C(=O)Cn2nc(C)n3cccc3c2=O)CC1,0%,-11%,0,-1%,-15%,-2%
Cc1ccc(C(=O)COC(=O)c2cn3ccccc3n2)cc1,3%,-5%,1,5%,17%,5%
O=C(NCC1COc2ccccc2O1)c1cc(S(=O)(=O)N2CCOCC2)c(Cl)cc1Cl (stereo not given),2%,7%,0,0%,23µM*,-4%
Cc1ccc(Cn2ccsc2=NC(=O)COC(=O)c2ccc(NC(=O)CC#N)cc2)cc1,1%,0%,-2,-14%,23µM*,0%
COCc1ccc(C(=O)Nc2cccc(S(=O)(=O)N(C)c3ccccc3)c2)cc1,4%,23%,-2,-10%,18µM*,2%
CC(C)(C)OC(=O)N1CCC[C@H]1c1nnc(SCc2ccc(Cl)cc2)o1,3%,8%,-1,0%,-10%,-3%
O=C(N/N=C/C(Br)=C/c1ccccc1)C1CC1,20µM*,13%,2,-3%,?,7%
N#Cc1nc(Nc2cc(F)cc(F)c2)c2ncn(C3CCCC3)c2n1,nt,nt,nt,-5%,?,nt
